The list is not random: actives were taken first. Their share in the collection is about 0.9%.
MazEF act = MazEF (E. coli) toxin RNase activation; P0AE70; FAM/BHQ RNA-DNA oligo cleavage fluorescence, 5 h; actives 0.32% (n = 350,000); activation, % at 20 µM; in the data active = activation above about 50%
Target sequence (P0AE70 whole entry, looked up): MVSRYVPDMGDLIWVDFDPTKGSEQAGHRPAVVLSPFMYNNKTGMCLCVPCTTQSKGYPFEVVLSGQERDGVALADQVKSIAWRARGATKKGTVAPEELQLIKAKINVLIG
SARS 3CLpro inh = SARS-CoV 3CLpro protease inhibition | recombinant SARS-CoV 3CLpro, quenched FRET peptide cleavage | inhibition, % at 6 µM | actives 0.14% (n = 290,000); in the data active = inhibition above about 12%
Yp Topo-I inh = Y. pestis Topo-I inhibition via cleavage products; actives 0.064% (n = 360,000); Y. pestis Topo-I cleavage product accumulation, plate reader; activity, % at 10 µM; in the data active = activity above about 50%, passing the limit was not always enough
PriA SSB inh = blocks PriA binding to SSB C-terminal tail. AlphaScreen SSBct-PriA binding, biotinylated peptide. inhibition, % at 33 µM. actives 0.6% (n = 430,000). AID 1272365; in the data active = inhibition mostly above about 37%, no sharp cut-off; inactive = mostly below about 20%;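 also: plate controls were negative control peptide for no effect and reference peptide for full effect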
* marks the source's active call; other numbers are inactive results; i = inactive; . = no result shown; + = active, no number; ! = not active in a repeat.

SMILES	MazEF act	SARS 3CLpro inh	Yp Topo-I inh	PriA SSB inh
Cc1ccc(C)c(Nc2c([N+](=O)[O-])ccc3nonc23)c1	8.4	0.1	0.9	50.3*
O=c1cc(-c2ccccc2)ncn1Cc1cccc(Cl)c1	.	.	.	-5.0
CCCCN(CC)S(=O)(=O)c1ccc(C(=O)N(CCCN(C)C)c2nc3cc(C)cc(C)c3s2)cc1	6.3	-8.4	5.3	28.7
COc1ccc(NC(=O)Cn2c(=O)n(CC3CCCO3)c(=O)c3cc(OC)c(OC)cc32)c(OC)c1 (configuration not stated)	11.1	-6.0	-5.2	-15.3
O=C1c2ccccc2-c2onc3ccc(NCc4ccco4)c1c23	i	0.8	32.9	78.2*
C=CCn1c(CCCNC(=O)Cc2ccccc2)nc2ccccc21	.	.	.	-17.0
O=c1cc(-c2ccc(O)c(O)c2)oc2c1ccc1ccccc12	119.1*	.	11.3	-13.5
Cc1cccc(Cn2nc(-c3ccc(Br)cc3)ccc2=O)c1	.	.	.	-8.0
CCN(Cc1ccccc1)c1ccc(C=NN2CCOCC2)cc1	.	.	.	47.2*
Cc1cc2nc3c(=O)[nH]c(=S)[nH]c3nc2cc1NC(=O)C(F)(F)F	+	-6.4	-1.1	-4.6
Cc1cccnc1NC(=S)Nc1ccc(F)cc1F	0.7	-0.6	3.9	-0.9
c1ccc(CNc2nc3ccccc3n3cnnc23)nc1	6.9	-1.2	9.6	-6.2
COCC(=O)N1CCCc2ccc(NS(=O)(=O)CC34CCC(CC3=O)C4(C)C)cc21 (configuration not stated)	.	.	.	36.0*
O=C(Cc1csc(Nc2cccc(Cl)c2)n1)NCc1cccs1	.	.	.	-13.0
CN(C)CCN(C(=O)c1cccc2ccccc12)c1nc2cc3c(cc2s1)OCO3	5.2	-1.0	14.8	46.8*
O=C(Nc1nnc(-c2ccc(OC(F)(F)F)cc2)o1)C1(c2cccs2)CCCC1	.	.	.	-7.0
COc1cc(/C=N\NC(=O)Cn2nnc3ccccc32)ccc1OCc1ccccc1	.	.	.	6.0
Nc1nonc1-n1nnc(C(=O)N/N=C/c2ccc(Cl)cc2Cl)c1CN1CCOCC1	124.5*	-4.6	-2.8	.
O=[N+]([O-])c1ccc(/C=N/Nc2ccc3ccccc3c2)o1	12.8	4.6	-7.9	.
Nc1c(C(=O)Nc2ccc(Cl)c(C(F)(F)F)c2)nnn1-c1ccccc1	.	.	.	-4.0
Cc1cccn2c(=O)c3cc(C(=O)NCc4ccco4)c(=N)n(CCc4ccccc4)c3nc12	54.0*	2.6	1.3	5.9
CC(Oc1ccc2c(c1)OCO2)C(=O)NC(c1cccnc1)C1CCOCC1 (configuration not stated)	.	.	.	-13.0
CN(C)S(=O)(=O)c1cccc(NC(=S)N/N=C/c2cccc(O)c2)c1	2.3	2.4	-2.5	.
CCc1nnc(NC(=O)CSc2nc3cc4c(cc3cc2CC)OCCO4)s1	81.7*	-8.7	3.7	-2.1
c1ccc(-c2nc3ccc(Cc4ccc5nc(-c6ccccn6)[nH]c5c4)cc3[nH]2)nc1	.	.	.	88.0*
SMILES	MazEF act	SARS 3CLpro inh	Yp Topo-I inh	PriA SSB inh
Cn1c(=O)oc2cc(S(=O)(=O)N3CCC(C(=O)N4CC=C(c5ccccc5)CC4)CC3)ccc21	0.9	-4.2	-3.1	115.4*
Cc1cc(/C=C2\NC(=S)N(C)C2=O)ccc1N1CCCC1	213.9*	-2.0	-23.2	-4.1
O=C(NCC1COC2(CCCC2)O1)c1ccccc1C(F)(F)F (configuration not stated)	.	.	.	-9.0
COc1cccc2cc(C(=O)NCc3cc(-c4ccco4)n(C)n3)oc12	.	.	.	1.0
COc1ccccc1NC(=S)NCc1ccc2c(c1)cc(C)n2C	11.9	4.1	-15.0	87.8*
Cc1ccc(Cn2cccc(-c3nc4ccccc4s3)c2=O)cc1	74.4*	-4.1	-5.8	-33.3
CC1(c2ccccc2)NC(=O)N(CC(=O)Nc2nc(-c3ccccn3)cs2)C1=O (configuration not stated)	-2.2	.	0.8	75.2*
CCOC(=O)C1CCN(c2nc3ccccc3nc2C(C#N)C(=O)OC(C)COC)CC1 (configuration not stated)	-10.7	-2.0	11.9	-20.2
CC1(C)CNc2cc(N)ccc2S1	35.7	-1.1	-21.0	74.2*
c1ccc(-c2nnc(-c3ccccn3)s2)nc1	4.1	2.0	1.6	4.7
Cc1nnc(N2CCCC(C(=O)NCc3ccc(OC(C)C)cc3)C2)c2nn(-c3ccccc3)c(C)c12 (configuration not stated)	88.4*	2.4	37.1	-0.4
O=C(CSc1cccc2cccnc12)Nc1ccc2ccccc2c1	.	.	.	33.0
C=C(C)C(=O)Nc1cccc(C2=NOC3(C2)C[C@@H](C(N)=O)N(C(=O)c2ccc(OC)cc2)C3)c1 (some centres not stated)	-1.6	.	3.0	47.8*
COc1ccc(Nc2ccc(C(F)(F)F)cc2[N+](=O)[O-])cn1	-6.9	6.2	14.6	45.6*
COc1cccc(CN(C)CC(=O)Nc2cc(S(=O)(=O)N3CCCC3)ccc2Cl)c1OC	1.0	.	14.1	42.1*
CN(C)S(=O)(=O)c1cccc(NC(=O)CNCc2ccccn2)c1	-4.6	1.5	-2.0	49.6*
CC1CCc2c(sc(NC(=O)CCSc3ccc(Cl)cc3)c2C(N)=O)C1 (configuration not stated)	.	.	.	4.0
O=S(=O)(C1CC1)N1CCN(CC(O)c2cccs2)CC1 (configuration not stated)	.	.	.	2.0
CSc1nnc(N2C(=O)C(O)=C(C(=O)c3ccco3)C2c2ccccc2)s1 (configuration not stated)	53.8*	-4.5	7.5	4.7
CCOC(=O)c1c(NC(=O)CCc2ccc(CC)o2)sc(C)c1C	-10.0	5.2	57.4*	-24.4
Cc1ncccc1C(=O)NC1CCC(Oc2ncccn2)CC1 (configuration not stated)	.	.	.	-13.0
Nc1ccccc1Nc1c(F)c(F)nc(F)c1Cl	2.4	-2.0	-6.6	38.5*
O=C(N/N=C/c1ccc(Sc2nc3ccccc3s2)c([N+](=O)[O-])c1)c1ccccn1	100.8*	-5.7	6.5	.
Cc1noc(C2CCN(C(=O)CCCc3ccccc3)CC2)n1	.	.	.	5.0
COc1cccc([C@@H]2CC(c3cccs3)=NN2C(=O)CN2CCOCC2)c1OC	.	.	.	-6.0
SMILES	MazEF act	SARS 3CLpro inh	Yp Topo-I inh	PriA SSB inh
c1ccc(C2=NNC(c3ccccn3)=NN2)nc1	-4.2	3.7	3.2	82.0*!
Cc1ccc(Nc2ccc(NC(=O)Cc3ccccc3)cc2)nn1	.	.	.	-2.0
O=[N+]([O-])c1cc(CN2CCN(c3ccccc3)CC2)c(O)c2ncccc12	1.6	-4.3	2.2	75.1
O=C(Nc1cccs1)Nc1nc2c(s1)C(=O)NCCC2	.	.	.	5.0
Cc1c(C(=O)OCC(=O)N(CC(C)C)c2c(N)n(Cc3ccccc3)c(=O)[nH]c2=O)oc2ccccc12	-14.0	.	82.0*	-4.1
CC(=NN1CCN(Cc2ccc(Cl)cc2)CC1)c1ccc([N+](=O)[O-])cc1	.	.	.	43.9*
CCOc1ccc(-c2cc(=O)n(CC(=O)Nc3ccccc3CC)cn2)cc1	.	.	.	1.0
Cc1ccc2[nH]c3c(c2c1)CN(C(=O)CN1CCN(C(=O)c2ccco2)CC1)CC3	.	8.6	.	.
